Source: PubChem BioAssay (EPA / NIEHS)
Calls of active or inactive are those of the source. Rule for the calls: active = hit-call score of the fitted dose curve at least 0.9, where 1 is the maximum; inactive = score below 0.9.

Legend:
[1] = ATG_CRE_CIS: Attagene CIS-FACTORIAL HepG2 Assay for human cAMP Responsive Element (CRE) binding protein 3 (AID 2282926); conditions: HepG2 CRE cis-reporter, Attagene multiplexed mRNA; actives raise or lower the signal
In short: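 Multiplexed transcription-unit reporters transfected into HepG2; 24 h dosing; RT-PCR/capillary electrophoresis fluorescence read-out; bidirectional fit vs DMSO.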

[2] = biological target: CCAAT/enhancer-binding protein beta (Homo sapiens) (UniProt P17676); assay: ATG_C_EBP_CIS: Attagene CIS-FACTORIAL HepG2 Assay for human CCAAT/Enhancer Binding Protein (C/EBP) beta (AID 2282927); conditions: HepG2 Attagene cis-factorial transcription factor reporter; actives raise or lower the signal
In short: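 Endogenous transcription factor activity in human liver HepG2 cells is inferred from induction of a CEBPB-linked reporter mRNA. Exposure lasts 24 h; activity is fitted in both directions relative to DMSO.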

[3] = ATG_CMV_CIS: Attagene CIS-FACTORIAL HepG2 Assay for human CMV (Internal Marker) (AID 2282928); conditions: HepG2 CMV promoter reporter, transcription factor profiling; actives raise or lower the signal;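 note: endpoint acts as a background internal control marker rather than a target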
In short: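 Endogenous transcription factor activity read in HepG2 via transfected cis-promoter reporter units. After 24 h dosing, reporter mRNA measured by RT-PCR/capillary electrophoresis; gain or loss of signal fit relative to DMSO.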

[4] = ATG_DR4_LXR_CIS: Attagene CIS-FACTORIAL HepG2 Assay for human Liver X Receptor (LXR), DR4 submotif (AID 2282929); conditions: HepG2 Attagene DR4 cis-reporter, mRNA transcription; actives raise or lower the signal
In short: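 DR4 cis-reporter in HepG2, 24 h exposure. Detection: RT-PCR, 6-FAM labelling, CE fragment analysis. Endpoint fitted bidirectionally, DMSO = baseline.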

[5] = biological target: Aryl hydrocarbon receptor (Homo sapiens) (UniProt P35869); assay: ATG_Ahr_CIS: Attagene CIS-FACTORIAL HepG2 Assay for human Aryl Hydrocarbon Receptor (Ahr) (AID 2282930); conditions: HepG2 AhR cis-factorial reporter transcription; actives raise or lower the signal
In short: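 Transient MRTU transfection of HepG2 → 24 h compound exposure → total RNA, oligo(dT) RT → PCR, 6-FAM extension, HpaI cut → CE fluorescence. DMSO = baseline; bidirectional curve fit.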

[6] = ATG_AP_2_CIS: Attagene CIS-FACTORIAL HepG2 Assay for human Activator Protein 2 (AP-2) (AID 2282932); conditions: HepG2 AP-2 cis-reporter, Attagene transcription factor profiling; actives raise or lower the signal
In short: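 HepG2, transient MRTU transfection, cis-regulated reporters; 24 h compound exposure; RNA isolated, RT-PCR, 6-FAM labelling, HpaI digest, CE fluorescence. DMSO = negative control/baseline, bidirectional fit.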

[7] = ATG_BRE_CIS: Attagene CIS-FACTORIAL HepG2 Assay for human Bone Morphogenetic Protein (BMP) Response Element (BRE) (AID 2282933); conditions: HepG2 BMP response element reporter, Attagene transcription factor profiling; actives raise or lower the signal
In short: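 A HepG2 multiplex reporter system measured inducible reporter mRNA 24 h post-dosing. Detection: RT-PCR, 6-FAM primer extension, HpaI digestion, capillary electrophoresis. Activity fitted bidirectionally relative to DMSO.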

[8] = biological target: Retinoic acid receptor alpha (Homo sapiens) (UniProt P10276); assay: ATG_DR5_RAR_CIS: Attagene CIS-FACTORIAL HepG2 Assay for human Retinoic Acid Receptor Alpha (RARE), DR5 submotif (AID 2282934); conditions: HepG2 Attagene cis-factorial RARE DR5 reporter, mRNA; actives raise or lower the signal
In short: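 Transient MRTU transfection of HepG2; 24 h compound treatment; TriZol RNA, oligo(dT) RT, PCR, FAM labelling, capillary electrophoresis. Bidirectional fit vs DMSO. Endogenous TF activity at DR5 RARE.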

[9] = biological target: Transcription factor E2F1 (Homo sapiens) (UniProt Q01094); assay: ATG_E2F_CIS: Attagene CIS-FACTORIAL HepG2 Assay for human E2F Transcription Factor 1 (AID 2282935); conditions: HepG2 Attagene cis-reporter, E2F reporter RNA transcripts; actives raise or lower the signal
In short: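 Cis-element reporter mRNA induction in transiently transfected HepG2, 24 h exposure. Activity fitted in both directions relative to DMSO negative control.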

[10] = ATG_E_Box_CIS: Attagene CIS-FACTORIAL HepG2 Assay for human Enhancer Box (E-box) (AID 2282936); conditions: HepG2 E-box cis-reporter transcription, actives raise or lower the signal
In short: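 Cells: HepG2 (human liver), transient MRTU transfection. Exposure 24 h. RNA → oligo(dT) RT → PCR → 6-FAM label → HpaI → CE. Activity fitted both directions relative to DMSO.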

[11] = ATG_M_61_CIS: Attagene CIS-FACTORIAL HepG2 Assay for M61 Transcription Factor (Internal Marker) (AID 2282937); conditions: HepG2 Attagene CIS-FACTORIAL M61 internal marker reporter; actives raise or lower the signal
In short: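 Background-control endpoint: HepG2 cells with cis-regulated reporter constructs, 24 h exposure, reporter mRNA detected via fluorescent primer extension and capillary electrophoresis; values from bidirectional fitting with DMSO baseline.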

[12] = ATG_EGR_CIS: Attagene CIS-FACTORIAL HepG2 Assay for human Early Growth Response 1 (EGR1) (AID 2282938); conditions: HepG2 Attagene CIS-FACTORIAL EGR reporter mRNA; actives raise or lower the signal
In short: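 Endpoint derived by bidirectional fitting versus DMSO vehicle. Method: cis-promoter reporter units transfected into HepG2, 24 h dosing, RNA isolation, RT-PCR with 6-FAM primer extension and HpaI digestion, then capillary electrophoresis fluorescence detection.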

[13] = ATG_M_19_CIS: Attagene CIS-FACTORIAL HepG2 Assay for M19 Transcription Factor (Internal Marker) (AID 2282939); conditions: HepG2 Attagene CIS-FACTORIAL M19 internal marker reporter; actives raise or lower the signal
In short: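 Chemical-treated HepG2 (24 h) with MRTU constructs; reporter transcripts detected by fluorescent RT-PCR fragment analysis on capillary electrophoresis. Internal background marker, DMSO as baseline.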

[14] = ATG_Ets_CIS: Attagene CIS-FACTORIAL HepG2 Assay for human Erythroblast Transformation Specific (ETS) (AID 2282941); conditions: HepG2 ETS cis-reporter transcription, actives raise or lower the signal
In short: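 Steps: transfect HepG2 with multiple reporter units; treat compound 24 h; isolate RNA, DNase-treat, reverse-transcribe; PCR-amplify, label with 6-FAM, digest with HpaI; separate by capillary electrophoresis. Activity fitted both directions versus DMSO.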

[15] = biological target: Hepatocyte nuclear factor 3-beta (Homo sapiens) (UniProt Q9Y261); assay: ATG_FoxA2_CIS: Attagene CIS-FACTORIAL HepG2 Assay for human Forkhead box A2 (FOXA2) (AID 2282942); conditions: HepG2 cis-reporter transcription factor activity, 24 h; actives raise or lower the signal
In short: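 Measured: reporter mRNA induction or loss in HepG2 transiently carrying multiple cis-regulated reporter units, 24 h after dosing. Quantified by RT-PCR plus capillary electrophoresis, normalised to DMSO.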

[16] = ATG_FoxO_CIS: Attagene CIS-FACTORIAL HepG2 Assay for human Forkhead box O (FoxO) (AID 2282943); conditions: HepG2 Attagene cis-reporter, FoxO element, mRNA; actives raise or lower the signal
In short: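 HepG2, transient MRTU transfection (cis element, endogenous TFs). Dose 24 h. TriZol RNA → oligo(dT) RT → PCR → 6-FAM primer extension → HpaI cut → CE. Gain/loss vs DMSO.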

[17] = ATG_GATA_CIS: Attagene CIS-FACTORIAL HepG2 Assay for human GATA Binding Protein (AID 2282944); conditions: HepG2 GATA cis-element reporter, Attagene multiplex mRNA; actives raise or lower the signal
In short: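 Transfected cis-reporter HepG2 cells were treated with chemicals for 24 hours. Total RNA was then converted to cDNA, amplified with reporter-specific primers and analysed by fluorescent capillary electrophoresis, using DMSO-treated wells as baseline.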

[18] = ATG_GLI_CIS: Attagene CIS-FACTORIAL HepG2 Assay for human Zinc Finger Protein GLI1 (AID 2282945); conditions: HepG2, Attagene cis-factorial reporter mRNA, GLI element; actives raise or lower the signal
In short: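 Bidirectional curve fits relative to DMSO, using reporter mRNA levels from RT-PCR plus capillary electrophoresis. Cells were HepG2 transiently carrying cis-regulated reporter constructs, harvested 24 h after dosing.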

[19] = ATG_ERE_CIS: Attagene CIS-FACTORIAL HepG2 Assay for Estrogen Response Element (ERE) (AID 2282940); conditions: HepG2 ERE cis-reporter, Attagene RNA transcript; actives raise or lower the signal
In short: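 Human liver cells (HepG2) bearing transiently transfected, promoter-regulated reporter units were exposed 24 h. Reporter mRNA induction was detected by capillary electrophoresis of labelled RT-PCR products and fitted bidirectionally to DMSO.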

[20] = ATG_AP_1_CIS: Attagene CIS-FACTORIAL HepG2 Assay for human Activator Protein 1 (AP-1) (AID 2282931); conditions: HepG2 Attagene cis-factorial AP-1 reporter mRNA; actives raise or lower the signal
In short: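 Cis-regulated reporter units transiently expressed in HepG2 report endogenous transcription-factor activity. Signal: reporter mRNA at 24 h, via RT-PCR and fluorescent capillary electrophoresis. Endpoint derived by bidirectional fitting, DMSO as negative control.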

Measured: AC50

Transcription factor E2F1 (Homo sapiens), sequence (Q01094 whole entry, looked up): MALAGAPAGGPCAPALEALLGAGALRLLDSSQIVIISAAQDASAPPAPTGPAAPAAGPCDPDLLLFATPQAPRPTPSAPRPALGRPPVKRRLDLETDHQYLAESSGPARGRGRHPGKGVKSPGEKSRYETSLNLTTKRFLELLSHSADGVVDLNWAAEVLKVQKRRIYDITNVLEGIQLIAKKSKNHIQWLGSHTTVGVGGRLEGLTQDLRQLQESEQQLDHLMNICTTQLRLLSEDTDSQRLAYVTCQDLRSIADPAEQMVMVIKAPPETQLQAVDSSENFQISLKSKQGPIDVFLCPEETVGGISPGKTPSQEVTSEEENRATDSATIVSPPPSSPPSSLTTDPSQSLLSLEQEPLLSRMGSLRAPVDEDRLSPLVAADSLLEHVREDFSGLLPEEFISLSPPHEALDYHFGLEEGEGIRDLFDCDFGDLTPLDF
CCAAT/enhancer-binding protein beta (Homo sapiens), sequence (P17676 whole entry, looked up): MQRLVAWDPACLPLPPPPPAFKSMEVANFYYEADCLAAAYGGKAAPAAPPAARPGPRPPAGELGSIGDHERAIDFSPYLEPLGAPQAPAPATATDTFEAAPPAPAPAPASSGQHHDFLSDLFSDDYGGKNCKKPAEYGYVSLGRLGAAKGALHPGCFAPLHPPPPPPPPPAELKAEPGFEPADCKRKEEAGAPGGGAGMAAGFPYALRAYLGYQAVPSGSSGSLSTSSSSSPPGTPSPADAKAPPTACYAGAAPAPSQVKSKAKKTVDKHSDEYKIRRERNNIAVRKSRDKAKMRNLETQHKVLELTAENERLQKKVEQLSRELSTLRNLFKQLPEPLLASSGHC
Retinoic acid receptor alpha (Homo sapiens), sequence (P10276 whole entry, looked up): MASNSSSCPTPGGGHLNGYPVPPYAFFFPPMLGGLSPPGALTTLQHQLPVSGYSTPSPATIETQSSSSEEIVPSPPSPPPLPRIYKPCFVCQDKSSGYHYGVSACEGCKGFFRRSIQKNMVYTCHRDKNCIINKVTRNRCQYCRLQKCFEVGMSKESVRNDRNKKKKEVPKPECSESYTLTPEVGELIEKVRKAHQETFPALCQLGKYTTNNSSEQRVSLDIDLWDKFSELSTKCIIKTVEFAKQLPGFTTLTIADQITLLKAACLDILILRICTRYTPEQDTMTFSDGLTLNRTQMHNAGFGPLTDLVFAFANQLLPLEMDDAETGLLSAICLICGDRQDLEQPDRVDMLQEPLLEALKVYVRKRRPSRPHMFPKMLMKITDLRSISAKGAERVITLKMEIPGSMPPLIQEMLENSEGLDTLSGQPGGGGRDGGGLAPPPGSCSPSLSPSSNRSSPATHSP
Hepatocyte nuclear factor 3-beta (Homo sapiens), sequence (Q9Y261 whole entry, looked up): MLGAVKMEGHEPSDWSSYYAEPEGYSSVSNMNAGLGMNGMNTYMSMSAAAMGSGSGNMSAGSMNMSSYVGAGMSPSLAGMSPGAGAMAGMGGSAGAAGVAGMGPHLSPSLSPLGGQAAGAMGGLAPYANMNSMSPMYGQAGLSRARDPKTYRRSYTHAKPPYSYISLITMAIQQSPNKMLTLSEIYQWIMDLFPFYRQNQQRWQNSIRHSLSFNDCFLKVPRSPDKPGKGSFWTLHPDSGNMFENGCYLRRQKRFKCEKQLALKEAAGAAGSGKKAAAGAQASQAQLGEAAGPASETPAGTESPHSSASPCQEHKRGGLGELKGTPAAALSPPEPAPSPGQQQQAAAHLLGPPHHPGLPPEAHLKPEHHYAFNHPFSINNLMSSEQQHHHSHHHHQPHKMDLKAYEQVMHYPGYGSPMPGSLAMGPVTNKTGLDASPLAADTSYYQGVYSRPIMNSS
Aryl hydrocarbon receptor (Homo sapiens), sequence (P35869 whole entry, looked up): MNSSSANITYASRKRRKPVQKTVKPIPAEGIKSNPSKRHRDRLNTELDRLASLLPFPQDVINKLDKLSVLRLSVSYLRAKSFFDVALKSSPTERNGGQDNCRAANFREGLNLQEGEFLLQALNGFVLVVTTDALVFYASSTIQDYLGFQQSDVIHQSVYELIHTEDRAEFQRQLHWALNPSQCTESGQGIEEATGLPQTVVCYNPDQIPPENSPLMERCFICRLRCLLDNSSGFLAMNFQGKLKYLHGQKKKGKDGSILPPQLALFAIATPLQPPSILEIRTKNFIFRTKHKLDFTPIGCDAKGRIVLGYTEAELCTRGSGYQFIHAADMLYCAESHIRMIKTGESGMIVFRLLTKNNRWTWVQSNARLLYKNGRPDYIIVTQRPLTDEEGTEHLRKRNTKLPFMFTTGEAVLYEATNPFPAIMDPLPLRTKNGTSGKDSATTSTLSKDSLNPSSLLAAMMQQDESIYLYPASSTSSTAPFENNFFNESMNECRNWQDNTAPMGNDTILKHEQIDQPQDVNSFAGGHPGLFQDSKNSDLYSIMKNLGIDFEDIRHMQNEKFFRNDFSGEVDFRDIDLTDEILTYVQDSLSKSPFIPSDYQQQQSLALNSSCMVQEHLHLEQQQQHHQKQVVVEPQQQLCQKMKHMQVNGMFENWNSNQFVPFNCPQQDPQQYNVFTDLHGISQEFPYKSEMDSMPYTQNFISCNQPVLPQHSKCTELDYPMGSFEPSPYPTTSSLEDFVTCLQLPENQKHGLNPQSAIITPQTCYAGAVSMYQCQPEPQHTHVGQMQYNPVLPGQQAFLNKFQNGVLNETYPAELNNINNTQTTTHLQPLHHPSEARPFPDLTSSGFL

CC1CCC(C(C)CS)CC1S (stereo not given)
active: [1] 33.4 µM | [5] 45.9 µM | [9] 55.1 µM | [17] 61.1 µM
not listed: [19] | [20]
inactive: all other assays above

O=Cc1ccc(F)cc1
not listed: [8] | [20]
inactive: all other assays above

CN(C)C(=N)N=C(N)N
not listed: [7] | [19] | [20]
inactive: all other assays above

CCO[Si](CCCS)(OCC)OCC
not listed: [16] | [19] | [20]
inactive: all other assays above

C=C(C)C1CCC(C)CC1O (stereo not given)
not listed: [8] | [16] | [17] | [19] | [20]
inactive: all other assays above

CCCCCCCCCCN
not listed: [19] | [20]
inactive: all other assays above

CCCCCCCCCCCCOCCO
active: [3] 33.4 µM | [4] 51.7 µM | [5] 33.4 µM | [6] 57.4 µM | [10] 50.6 µM | [15] 47.6 µM | [16] 56.6 µM | [18] 60.7 µM
not listed: [19] | [20]
inactive: all other assays above

COC(=O)OC
not listed: [7] | [8] | [11] | [12] | [16] | [19]
inactive: all other assays above

CCCCCCCCCCCCN(CCCCCCCCCCCC)CCCCCCCCCCCC
not listed: [12] | [19] | [20]
inactive: all other assays above

CC(=O)C(C)=O
active: [3] 40.6 µM
not listed: [7] | [8] | [11] | [19] | [20]
inactive: all other assays above

CC1(C)[C@H]2CC[C@]1(C)[C@H](O)C2
not listed: [8] | [19] | [20]
inactive: all other assays above

CN1Cc2c(N)cccc2C(c2ccccc2)C1 (stereo not given)
not listed: [5] | [19]
inactive: all other assays above

CN(C)CCOCCN(C)C
not listed: [5] | [8] | [19]
inactive: all other assays above

Clc1cccc(Cl)n1
not listed: [8] | [19] | [20]
inactive: all other assays above

CC(C)=CCC/C(C)=C/COC=O
not listed: [5] | [17] | [19]
inactive: all other assays above

Cc1ccc(O)c(C(C)(C)C)c1
active: [4] 100 µM | [13] 148 µM | [18] 173 µM
not listed: [8] | [19] | [20]
inactive: all other assays above
